According to PubChem BioAssay (Tox21):
Inconclusive results are not listed. The source made the active and inactive calls. Unless noted, calls come from the whole dose curve.

Columns and labels:
[1] = Nuclear factor erythroid 2-related factor 2/antioxidant responsive element (Nrf2/ARE) small molecule agonists: luciferase reporter gene qHTS assay in human keratinocytes (AID 1919969); settings: KeratinoSens HaCaT ARE-luciferase, luminescence, 24 h; series mostly up to 92.4 µM; note: nearly all actives have a fitted effect of over 35% in size
[2] = target: Gonadotropin-releasing hormone receptor (Homo sapiens) (UniProt P30968); experiment: Human gonadotropin-releasing hormone receptor (GnRHR) small molecule agonists, calcium flux assay in GnRHR-HEK293 cells (AID 1920063); settings: calcium flux fluorescence, agonist mode; series mostly up to 57.6 µM; note: nearly all actives have a fitted effect of over 35% in size
Sequence of Gonadotropin-releasing hormone receptor (Homo sapiens) (P30968 whole entry, looked up): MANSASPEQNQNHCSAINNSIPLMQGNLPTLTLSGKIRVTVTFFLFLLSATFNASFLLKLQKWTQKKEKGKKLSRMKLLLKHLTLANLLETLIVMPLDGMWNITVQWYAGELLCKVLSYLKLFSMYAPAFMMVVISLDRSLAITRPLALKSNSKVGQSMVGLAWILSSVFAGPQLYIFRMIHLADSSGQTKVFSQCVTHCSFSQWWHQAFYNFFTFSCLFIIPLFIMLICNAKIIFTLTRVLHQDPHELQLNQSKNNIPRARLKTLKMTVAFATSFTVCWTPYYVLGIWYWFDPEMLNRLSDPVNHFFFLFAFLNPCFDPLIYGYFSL
Procedure, shortened: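 HEK293 cells stably expressing human GnRHR were plated 18 h at 37 °C, loaded with calcium dye 1 h at 37 °C, then given compound in agonist mode; fluorescence (Ex/Em 480/540) read kinetically for 3 min at 1 s intervals.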

[3] = target: KiSS-1 receptor (Homo sapiens) (UniProt Q969F8); experiment: Human kisspeptin (KISS1R) small molecule agonists, calcium flux assay in KISS1R-HEK293 cells (AID 1920064; active = well fitted activation curve with a large enough effect in the repeat runs); settings: KISS1R-HEK293, calcium flux fluorescence, agonist; series mostly up to 76.8 µM
Sequence of KiSS-1 receptor (Homo sapiens) (Q969F8 whole entry, looked up): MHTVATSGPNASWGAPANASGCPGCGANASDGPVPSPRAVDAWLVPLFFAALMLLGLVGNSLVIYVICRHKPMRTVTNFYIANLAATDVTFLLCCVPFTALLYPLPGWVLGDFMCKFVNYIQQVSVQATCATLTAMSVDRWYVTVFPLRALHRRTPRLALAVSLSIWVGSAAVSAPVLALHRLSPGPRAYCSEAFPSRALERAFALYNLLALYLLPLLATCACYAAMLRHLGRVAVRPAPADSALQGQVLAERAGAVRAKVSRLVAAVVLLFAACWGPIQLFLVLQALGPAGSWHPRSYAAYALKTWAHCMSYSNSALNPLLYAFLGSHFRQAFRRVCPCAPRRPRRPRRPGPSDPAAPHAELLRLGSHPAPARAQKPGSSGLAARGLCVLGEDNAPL
Procedure, shortened: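 HEK293 cells stably expressing human KISS1R were plated 18 h at 37 °C, loaded with calcium dye for 1 h at 37 °C, then given compound by pin tool. Fluorescence (Ex/Em 480/540) was read kinetically for 3 min.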

[4] = G protein-coupled receptor (GPCR) small molecule agonists, calcium flux assay: HEK293 wild type cell line counter screen (AID 1920065); settings: HEK293 WT calcium flux, fluorescence, agonist mode; series mostly up to 57.6 µM
Procedure, shortened: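 Cells were plated and cultured 18 h at 37 C/5% CO2, then loaded with calcium dye for 1 h at 37 C. Compounds in DMSO were pin-transferred in agonist mode, and fluorescence (Ex/Em 480/540) was read kinetically for 3 min at 1 s intervals.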

[5] = p53 small molecule agonists, cell-based qHTS assay with human liver microsomes (AID 1963577); settings: HCT-116 p53RE-bla with human liver microsomes, ratio, 16 h; series mostly up to 66 µM;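 note: p53 response element beta-lactamase reporter cells with liver microsomes plus NADPH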
Procedure, shortened: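 With metabolic activation: human liver microsomes (0.5 mg/mL final) plus NADPH (0.5 mg/mL final) added alongside compounds to p53RE-bla cells; 16 h 37 C exposure; beta-lactamase read by LiveBLAzer fluorescence.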

[6] = p53 small molecule agonists, cell-based qHTS assay with rat liver microsomes (AID 1963578); settings: HCT-116 p53RE-bla, beta-lactamase ratio, 16 h; series mostly up to 66 µM
Procedure, shortened: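 Metabolic activation by rat liver microsomes and NADPH, each 0.5 mg/mL final, added right after compounds to p53RE-bla reporter cells (4,000/well, plated 5 h earlier). 16 h at 37 C, then LiveBLAzer substrate for 2 h at room temperature in the dark; fluorescence read-out.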

[7] = p53 small molecule agonists, cell-based qHTS assay with rat liver microsomes: qHTS cell viability counter screen (AID 1963580); settings: p53RE-bla HCT-116 + rat microsomes, ATP viability, 16 h; series mostly up to 66 µM; note: nearly all actives have a fitted effect of over 45% in size
Procedure, shortened: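 Viability is assessed in parallel with the p53 reporter read: HCT-116 p53RE-bla cells receive compounds plus rat microsomes and NADPH (0.5 mg/mL final apiece), incubate 16 h at 37 C, and then CellTiter-Glo luminescence is recorded.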

[8] = p53 small molecule agonists, cell-based qHTS assay: qHTS cell viability counter screen (AID 1963581); settings: p53RE-bla HCT-116 viability, ATP luminescence, 16 h; series mostly up to 66 µM; note: nearly all actives have a fitted effect of over 45% in size
Procedure, shortened: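 p53RE-bla HCT-116 cells were exposed to compounds for 16 h at 37 C; after the beta-lactamase FRET read in the same wells, CellTiter-Glo was added and luminescence (intracellular ATP) read after 30 min at room temperature.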

[9] = target: 5-hydroxytryptamine receptor 2A (Homo sapiens) (UniProt P28223); experiment: 5-hydroxytryptamine receptor 2A (HTR2A) small molecule agonists, cell-based qHTS assay (AID 1963587); settings: HTR2A-CHO cells, calcium flux fluorescence, agonist mode; series mostly up to 76.8 µM; note: nearly all actives have a fitted effect of over 30% in size
Sequence of 5-hydroxytryptamine receptor 2A (Homo sapiens) (P28223 whole entry, looked up): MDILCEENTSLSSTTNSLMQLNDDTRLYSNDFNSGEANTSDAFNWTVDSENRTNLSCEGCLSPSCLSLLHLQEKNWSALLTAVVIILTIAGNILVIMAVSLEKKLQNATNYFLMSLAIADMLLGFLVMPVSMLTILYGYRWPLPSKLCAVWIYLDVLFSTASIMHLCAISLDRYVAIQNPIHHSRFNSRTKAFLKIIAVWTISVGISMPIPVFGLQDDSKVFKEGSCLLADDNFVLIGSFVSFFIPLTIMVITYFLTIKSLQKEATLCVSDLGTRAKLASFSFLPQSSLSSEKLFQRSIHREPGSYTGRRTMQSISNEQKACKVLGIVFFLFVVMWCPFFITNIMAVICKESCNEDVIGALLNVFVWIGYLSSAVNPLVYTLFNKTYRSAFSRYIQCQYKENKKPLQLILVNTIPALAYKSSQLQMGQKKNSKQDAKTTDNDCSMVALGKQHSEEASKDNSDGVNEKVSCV
Procedure, shortened: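 CHO cells stably expressing human HTR2A, plated 18 h, loaded with calcium dye 1 h at 37 C. Agonist mode: compounds added and intracellular calcium fluorescence recorded kinetically for 2 min at 1 sec intervals.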

[10] = target: Muscarinic acetylcholine receptor M1 (Homo sapiens) (UniProt P11229); experiment: Cholinergic receptor muscarinic 1 (CHRM1) small molecule antagonists, cell-based qHTS assay (AID 1963588); settings: CHRM1-CHO antagonist mode, calcium flux fluorescence; series mostly up to 61.5 µM; note: nearly all actives have a fitted effect of over 40% in size
Sequence of Muscarinic acetylcholine receptor M1 (Homo sapiens) (P11229 whole entry, looked up): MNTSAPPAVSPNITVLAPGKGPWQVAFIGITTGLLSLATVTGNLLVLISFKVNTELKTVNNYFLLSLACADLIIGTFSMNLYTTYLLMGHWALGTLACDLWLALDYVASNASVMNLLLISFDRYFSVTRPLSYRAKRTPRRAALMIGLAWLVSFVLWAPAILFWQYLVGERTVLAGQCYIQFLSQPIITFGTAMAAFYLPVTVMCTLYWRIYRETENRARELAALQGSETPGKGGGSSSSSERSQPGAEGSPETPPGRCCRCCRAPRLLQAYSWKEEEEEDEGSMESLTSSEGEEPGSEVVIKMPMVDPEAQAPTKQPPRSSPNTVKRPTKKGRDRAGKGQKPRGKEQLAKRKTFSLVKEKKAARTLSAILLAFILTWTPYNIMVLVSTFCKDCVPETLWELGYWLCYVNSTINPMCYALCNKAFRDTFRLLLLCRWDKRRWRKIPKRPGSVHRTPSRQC
Procedure, shortened: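 CHRM1-CHO calcium-flux assay, antagonist mode. Cells were seeded 18 h, dye-loaded 1 h at 37 C and given compound for 5 min at RT, then acetylcholine was added at 50nM. FDSS fluorescence was read 3 min; 15 concentrations, three runs.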

[11] = target: Muscarinic acetylcholine receptor M1 (Homo sapiens) (UniProt P11229); experiment: Cholinergic receptor muscarinic 1 (CHRM1) small molecule agonists, cell-based qHTS assay (AID 1963589); settings: CHRM1-CHO cells, agonist mode, calcium flux fluorescence; series mostly up to 76.8 µM; note: nearly all actives have a fitted effect of over 35% in size
Procedure, shortened: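 CHO cells stably expressing human CHRM1, seeded 18 h at 37 C/5% CO2, dye-loaded 1 h at 37 C, then given compound in agonist mode; intracellular calcium fluorescence read kinetically at 1 s intervals. Fifteen concentrations, three independent runs.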

[12] = target: Beta-2 adrenergic receptor (Homo sapiens) (UniProt P07550); experiment: Adrenergic beta2 receptor (ADRB2) small molecule antagonists, cell-based qHTS assay (AID 1963592); settings: CHO-ADRB2 cells, isoproterenol-stimulated cAMP HTRF ratio, 0.5 h; series mostly up to 92.4 µM; note: nearly all actives have a fitted effect of over 50% in size
Sequence of Beta-2 adrenergic receptor (Homo sapiens) (P07550 whole entry, looked up): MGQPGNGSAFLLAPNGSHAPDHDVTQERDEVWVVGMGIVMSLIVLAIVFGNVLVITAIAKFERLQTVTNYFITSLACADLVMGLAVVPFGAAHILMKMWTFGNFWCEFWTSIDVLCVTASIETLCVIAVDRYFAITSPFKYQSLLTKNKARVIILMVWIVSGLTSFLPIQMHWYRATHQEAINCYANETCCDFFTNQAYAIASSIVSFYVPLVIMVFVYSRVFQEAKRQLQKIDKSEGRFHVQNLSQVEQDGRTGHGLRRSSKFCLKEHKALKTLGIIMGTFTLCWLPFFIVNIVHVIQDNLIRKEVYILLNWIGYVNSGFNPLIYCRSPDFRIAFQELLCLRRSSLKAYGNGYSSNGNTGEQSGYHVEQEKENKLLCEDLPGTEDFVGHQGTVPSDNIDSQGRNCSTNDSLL
Procedure, shortened: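 Cells (CHO, stable ADRB2 overexpression) incubated 18-20hr at 37C; compounds added from DMSO; agonist mix (1nM isoproterenol, 100uM IBMX, 25uM Ro-20-1724) added; 0.5hr RT; d2-cAMP and anti-cAMP-cryptate added; 1hr RT; 665/615 nm read.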

[13] = target: D(2) dopamine receptor (Homo sapiens) (UniProt P14416); experiment: Dopamine D2 receptor (DRD2) small molecule agonists, cell-based qHTS assay (AID 1963594); settings: HEK293-DRD2 cAMP HTRF, agonist mode, 30 min; series mostly up to 92.4 µM; note: nearly all actives have a fitted effect of over 35% in size
Sequence of D(2) dopamine receptor (Homo sapiens) (P14416 whole entry, looked up): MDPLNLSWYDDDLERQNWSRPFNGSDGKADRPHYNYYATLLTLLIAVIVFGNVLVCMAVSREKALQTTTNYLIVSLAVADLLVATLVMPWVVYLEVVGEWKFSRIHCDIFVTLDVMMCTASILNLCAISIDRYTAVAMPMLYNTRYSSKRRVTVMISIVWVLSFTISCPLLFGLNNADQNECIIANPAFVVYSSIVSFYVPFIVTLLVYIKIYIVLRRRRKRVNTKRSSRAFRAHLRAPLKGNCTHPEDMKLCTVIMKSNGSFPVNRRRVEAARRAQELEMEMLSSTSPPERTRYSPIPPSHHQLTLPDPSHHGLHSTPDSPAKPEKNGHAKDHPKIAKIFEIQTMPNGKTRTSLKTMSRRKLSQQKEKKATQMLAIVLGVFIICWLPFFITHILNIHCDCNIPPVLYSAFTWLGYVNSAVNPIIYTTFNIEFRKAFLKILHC
Procedure, shortened: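 HEK293 cells stably expressing human DRD2, pre-treated with PDE inhibitor Ro20-1724 (0.1 mM final) and compound 10 min at room temperature, then stimulated with NKH477 (200nM […]) for 30 min. cAMP read by HTRF (665/620 nm).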

[14] = target: D(2) dopamine receptor (Homo sapiens) (UniProt P14416); experiment: Dopamine D2 receptor (DRD2) small molecule antagonists, cell-based qHTS assay (AID 1963595; active = well fitted inhibition curve with a large enough effect in the signal ratio in the repeat runs, with a control signal flat; the % refers to the signal ratio); settings: HEK293-DRD2 cAMP HTRF antagonist mode; series mostly up to 92.4 µM
Procedure, shortened: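 Human DRD2 antagonist qHTS measuring cAMP by HTRF. The cells are exposed to compound for 10 min, then to NKH477 (200 nM) and quinpirole (12 nM) for 30 min at RT, with Ro20-1724 (0.1 mM) present throughout.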

[15] = p53 small molecule agonists, cell-based qHTS assay with human liver microsomes: qHTS cell viability counter screen (AID 1963579); settings: p53RE-bla HCT-116 viability, ATP luminescence, 16 h, HLM; series mostly up to 66 µM; note: nearly all actives have a fitted effect of over 45% in size
Procedure, shortened: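 Metabolic activation used human liver microsomes and NADPH, both 0.5 mg/mL final, over 16 hours at 37 C on p53RE-bla cells (4,000/well). Cytotoxicity measured by CellTiter-Glo luminescence, 30 min at room temperature.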

[16] = target: 5-hydroxytryptamine receptor 2A (Homo sapiens) (UniProt P28223); experiment: 5-hydroxytryptamine receptor 2A (HTR2A) small molecule antagonists, cell-based qHTS assay (AID 1963586); settings: HTR2A-CHO cells, DOI-induced calcium flux, fluorescence; series mostly up to 61.5 µM; note: nearly all actives have a fitted effect of over 45% in size
Procedure, shortened: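 Antagonist-mode intracellular calcium assay: DOI (4 nM) added after 5 min compound pre-incubation at room temperature to dye-loaded HTR2A-CHO cells. Fluorescence followed for 3 min, sampled every second.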

[17] = cAMP Responsive Elements (CRE) small molecule antagonists, cell-based qHTS assay (AID 1963591; active = well fitted inhibition curve with a large enough effect in the signal ratio in the repeat runs, not every such curve was filed as active; the % refers to the signal ratio); settings: CRE-bla HEK293T, beta-lactamase FRET ratio; series mostly up to 92.4 µM
Procedure, shortened: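 CRE-bla HEK293T cells were plated 18 h at 37 °C/5% CO2, pinned with compound in DMSO, then stimulated with NKH477 at 0.25 uM final for 3 h. LiveBLAzer B/G FRET substrate was added and plates incubated 2 h at room temperature.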

[18] = p53 small molecule agonists, cell-based qHTS assay (AID 1963582; active = well fitted activation curve with a large enough effect in the signal ratio in the repeat runs, not every such curve was filed as active; the % refers to the signal ratio); settings: HCT-116 p53RE-bla reporter, beta-lactamase FRET ratio, 16 h; series mostly up to 66 µM
Procedure, shortened: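 p53RE-bla beta-lactamase reporter cells rested 5 h at 37 C/5% CO2, then received compounds in DMSO by pin transfer and were incubated 16 h at 37 C. LiveBLAzer B/G FRET substrate was loaded for 2 h at room temperature before fluorescence reading.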

[19] = cAMP Responsive Elements (CRE) small molecule agonists, cell-based qHTS assay (AID 1963590); settings: CRE-bla HEK293T, beta-lactamase FRET ratio, 3 h; series mostly up to 92.4 µM
Procedure, shortened: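 CRE-bla HEK 293T cells in DMEM with 10% dialyzed FBS, NEAA, pyruvate and 25 mM HEPES were plated 18 h at 37 C/5% CO2, then exposed to compounds in DMSO for 3 h before LiveBLAzer B/G FRET substrate addition.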

[20] = target: Beta-2 adrenergic receptor (Homo sapiens) (UniProt P07550); experiment: Adrenergic beta2 receptor (ADRB2) small molecule agonists, cell-based qHTS assay (AID 1963593); settings: CHO-ADRB2 cells, cAMP HTRF, 30 min; series mostly up to 42.5 µM;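 note: CHO cells stably overexpressing human ADRB2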
Procedure, shortened: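 CHO cells stably over-expressing ADRB2 were plated overnight at 37C, then dosed with compounds plus a stimulation mix containing 100uM IBMX and 25uM Ro-20-1724 for 0.5hr at room temperature. cAMP was measured by HTRF competition, 1hr.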

Measured: Potency

CNC(=O)c1cc(Oc2ccc(NC(=O)Nc3ccc(Cl)c(C(F)(F)F)c3)cc2)ccn1
inactive: [1] | [2] | [3] | [4] | [5] | [6] | [7] | [8] | [9] | [10] | [11] | [12] | [13] | [14]

Nc1ccc2cc(S(=O)(=O)O)cc(O)c2c1
inactive: [1] | [2] | [3] | [4] | [5] | [6] | [15] | [7] | [8] | [16] | [9] | [11] | [17]

COc1ccc(-c2cc(=O)c3c(O)cc(O[C@@H]4O[C@H](CO[C@@H]5O[C@@H](C)[C@H](O)[C@@H](O)[C@H]5O)[C@@H](O)[C@H](O)[C@H]4O)cc3o2)cc1O
inactive: [1] | [2] | [3] | [4] | [5] | [6] | [15] | [7] | [18] | [9] | [11] | [19] | [17] | [20] | [13] | [14]

CC(C)=CCC/C(C)=C/CC/C(C)=C/C(=O)OCC(=O)[C@@]1(O)CC[C@H]2[C@@H]3CCC4=CC(=O)C=C[C@]4(C)[C@H]3[C@@H](O)C[C@@]21C
inactive: [1] | [2] | [3] | [4] | [5] | [6] | [7] | [8] | [16] | [9] | [10] | [19] | [17] | [12] | [13]

Cc1cnc(NS(=O)(=O)c2ccc(N)cc2)nc1
inactive: [1] | [2] | [3] | [4] | [5] | [6] | [15] | [18] | [16] | [9] | [10] | [11] | [19] | [17] | [12] | [14]

COC(=O)CCCC(=O)O
inactive: [1] | [2] | [3] | [4] | [5] | [6] | [15] | [7] | [18] | [16] | [9] | [10] | [11] | [12] | [13] | [14]

O=C(C(Cl)Cl)N1CCOC12CCCCC2
inactive: [1] | [2] | [3] | [4] | [5] | [6] | [15] | [7] | [18] | [16] | [9] | [10] | [11] | [19] | [17] | [12] | [13]

CN(C)CCN1CCOCC1
inactive: [1] | [2] | [3] | [4] | [5] | [6] | [15] | [8] | [18] | [9] | [10] | [11] | [19] | [17] | [12] | [13]
